Measured values taken from PubChem BioAssay AID1159580 (chemical genetic matrix, 2015).
Several values for one entry are separate records, joined by “and”; a condition that tells them apart may be missing. Identical values can stand only once. The campaign covered roughly 5,500 compounds. About 2,000 (36%) were called active. Another 18% or so got no clear call; they are omitted. Cut-off read from the data, not from the text of the source: active = normalized growth mostly below about 0.91 (no sharp cut-off); inconclusive = no clear call, values can overlap the other calls; inactive = mostly above about 0.92. The list shows a part of the results.

Assay: chemical genetic growth profiling, strain panel (AID 1159580);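 note: tested at 20 µM; growth read once vehicle control cultures reached saturation at 30 °C; 1 = growth at the plate median or of vehicle wells; lower values mean less growth of the strain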
Conditions: S. cerevisiae deletion strains, growth OD

SMILES: COc1cc(OC)c2c(=O)c(O)c(-c3ccc(OC)c(OC)c3)oc2c1
- normalized growth (locus YAL021C, strain ccr4, stronger effect = lower value): 0.741 (active)
- normalized growth (locus YAL026C, strain drs2, stronger effect = lower value): 0.852 (active)
- normalized growth (locus YAL030W, strain snc1, stronger effect = lower value): 0.904 (active)
- normalized growth (locus YBL061C, strain skt5, stronger effect = lower value): 0.901 (active)
- normalized growth (locus YBR009C, strain hhf1, stronger effect = lower value): 0.903 (active)
- normalized growth (locus YBR021W, strain FUR4, stronger effect = lower value): 0.922 (inactive)
- normalized growth (locus YBR023C, strain chs3, stronger effect = lower value): 0.827 (active)
- normalized growth (locus YBR171W, strain sec66, stronger effect = lower value): 0.942 (inactive)
- normalized growth (locus YBR229C, strain ROT2, stronger effect = lower value): 0.648 (active)
- normalized growth (locus YBR231C, strain swc5, stronger effect = lower value): 0.77 (active)
- normalized growth (locus YBR279W, strain paf1, stronger effect = lower value): 0.913 (active)
- normalized growth (locus YCL011C, strain gbp2, stronger effect = lower value): 0.916 (inactive)
- normalized growth (locus YCL016C, strain dcc1, stronger effect = lower value): 0.934 (inactive)
- normalized growth (locus YCL029C, strain bik1, stronger effect = lower value): 0.768 (active)
- normalized growth (locus YCL069W, strain vba3, stronger effect = lower value): 0.973 (inactive)
- normalized growth (locus YCR088W, strain abp1, stronger effect = lower value): 0.958 (inactive)
- normalized growth (locus YDL005C, strain med2, stronger effect = lower value): 0.982 (inactive)
- normalized growth (locus YDL035C, strain GPR1, stronger effect = lower value): 0.31 (active)
- normalized growth (locus YDL040C, strain nat1, stronger effect = lower value): 0.978 (inactive)
- normalized growth (locus YDL074C, strain BRE1, stronger effect = lower value): 0.402 (active)
- normalized growth (locus YDL101C, strain DUN1, stronger effect = lower value): 0.396 (active)
- normalized growth (locus YDL134C, strain PPH21, stronger effect = lower value): 0.369 (active)
- normalized growth (locus YDL185W, strain tfp1, stronger effect = lower value): 0.94 (inactive)
- normalized growth (locus YDL192W, strain arf1, stronger effect = lower value): 0.719 (active)
- normalized growth (locus YDR001C, strain nth1, stronger effect = lower value): 0.964 (inactive)
- normalized growth (locus YDR069C, strain doa4, stronger effect = lower value): 0.496 (active)
- normalized growth (locus YDR101C, strain arx1, stronger effect = lower value): 0.811 (active)
- normalized growth (locus YDR137W, strain rgp1, stronger effect = lower value): 0.904 (inactive)
- normalized growth (locus YDR159W, strain sac3, stronger effect = lower value): 0.992 (inactive)
- normalized growth (locus YDR162C, strain NBP2, stronger effect = lower value): 0.132 (active)
- normalized growth (locus YDR195W, strain ref2): 0.984 (inactive)
- normalized growth (locus YDR297W, strain sur2, stronger effect = lower value): 0.841 (active)
- normalized growth (locus YDR318W, strain mcm21, stronger effect = lower value): 0.788 (active)
- normalized growth (locus YDR334W, strain swr1, stronger effect = lower value): 0.856 (active)
- normalized growth (locus YDR335W, strain msn5, stronger effect = lower value): 0.878 (active)
- normalized growth (locus YDR388W, stronger effect = lower value): 0.844 (active)
- normalized growth (locus YDR392W, strain spt3, stronger effect = lower value): 0.943 (inactive)
- normalized growth (locus YDR502C, strain sam2, stronger effect = lower value): 0.667 (active)
- normalized growth (locus YEL003W, strain gim4, stronger effect = lower value): 0.876 (active)
- normalized growth (locus YEL037C, strain rad23, stronger effect = lower value): 0.926 (inactive)
- normalized growth (locus YEL061C, strain CIN8 (second series), stronger effect = lower value): 0.98 (inactive)
- normalized growth (locus YER015W, strain faa2, stronger effect = lower value): 0.82 (active)
- normalized growth (locus YER016W, strain bim1, stronger effect = lower value): 0.942 (inactive)
- normalized growth (locus YER110C, stronger effect = lower value): 1.02 (inactive)
- normalized growth (locus YER111C, strain swi4, stronger effect = lower value): 0.835 (active)
- normalized growth (locus YER155C, strain BEM2 (second series), stronger effect = lower value): 0.936 (inactive)
- normalized growth (locus YER155C, strain BEM2, stronger effect = lower value): 0.664 (active)
- normalized growth (locus YER167W, strain BCK2, stronger effect = lower value): 0.631 (active)
- normalized growth (locus YFR010W, strain ubp6, stronger effect = lower value): 0.852 (active)
- normalized growth (locus YGL078C, strain dbp3, stronger effect = lower value): 0.978 (inactive)
- normalized growth (locus YGL167C, strain pmr1, stronger effect = lower value): 0.938 (inactive)
- normalized growth (locus YGL173C, strain kem1, stronger effect = lower value): 0.78 (active)
- normalized growth (locus YGL227W, strain vid30, stronger effect = lower value): 0.986 (inactive)
- normalized growth (locus YGL240W, strain doc1, stronger effect = lower value): 0.993 (inactive)
- normalized growth (locus YGL248W, strain PDE1, stronger effect = lower value): 0.46 (active)
- normalized growth (locus YGL253W, strain hxk2, stronger effect = lower value): 0.889 (active)
- normalized growth (locus YGR078C, strain PAC10, stronger effect = lower value): 0.591 (active)
- normalized growth (locus YGR135W, strain pre9, stronger effect = lower value): 0.689 (active)
- normalized growth (locus YGR252W, strain gcn5, stronger effect = lower value): 0.85 (inactive)
- normalized growth (locus YHR013C, strain ard1, stronger effect = lower value): 0.868 (inactive)
- normalized growth (locus YHR027C, strain rpn1, stronger effect = lower value): 0.695 (active)
- normalized growth (locus YHR030C, strain SLT2, stronger effect = lower value): 0.971 (inactive)
- normalized growth (locus YHR079C, strain IRE1 (second series), stronger effect = lower value): 0.77 (active)
- normalized growth (locus YHR079C, strain IRE1, stronger effect = lower value): 0.996 (inactive)
- normalized growth (locus YHR094C, strain hxt1, stronger effect = lower value): 0.864 (active)
- normalized growth (locus YHR129C, strain ARP1, stronger effect = lower value): 0.589 (active)
- normalized growth (locus YHR142W, strain chs7, stronger effect = lower value): 0.82 (active)
- normalized growth (locus YHR200W, strain rpn10, stronger effect = lower value): 0.784 (active)
- normalized growth (locus YIL066C, strain RNR3, stronger effect = lower value): 0.46 (active)
- normalized growth (locus YIL073C, strain SPO22, stronger effect = lower value): 0.163 (active)
- normalized growth (locus YIL125W, strain kgd1, stronger effect = lower value): 0.916 (active)
- normalized growth (locus YIR030C, strain dcg1, stronger effect = lower value): 0.873 (active)
- normalized growth (locus YJL092W, strain hpr5, stronger effect = lower value): 0.959 (inactive)
- normalized growth (locus YJL095W, strain BCK1 (second series), stronger effect = lower value): 0.921 (active)
- normalized growth (locus YJL095W, strain BCK1, stronger effect = lower value): 0.264 (active) and 0.97 (inactive)
- normalized growth (locus YJL115W, strain asf1, stronger effect = lower value): 0.973 (inactive)
- normalized growth (locus YJL129C, strain trk1, stronger effect = lower value): 1.01 (inactive)
- normalized growth (locus YJL134W, strain LCB3, stronger effect = lower value): 0.608 (active)
- normalized growth (locus YJL154C, strain vps35, stronger effect = lower value): 0.968 (inactive)
- normalized growth (locus YJL164C, strain tpk1, stronger effect = lower value): 0.758 (active)
- normalized growth (locus YJL166W, strain qcr8, stronger effect = lower value): 0.934 (inactive)
- normalized growth (locus YJL168C, strain set2, stronger effect = lower value): 0.929 (active)
- normalized growth (locus YJL187C, strain SWE1 (second series), stronger effect = lower value): 0.17 (active)
- normalized growth (locus YJR043C, strain POL32, stronger effect = lower value): 0.238 (active)
- normalized growth (locus YJR066W, strain TOR1, stronger effect = lower value): 0.943 (inactive)
